PubChem BioAssay AID1159580 (chemical genetic matrix, 2015)
Several values for one entry are separate records, joined by “and”; a condition that tells them apart may be missing. Equal entries are not always repeated. Out of some 5,500 compounds screened, about 2,000 (36%) were called active. Not shown: some 18% with an inconclusive outcome. Cut-off read from the data, not from the text of the source: active = normalized growth mostly below about 0.91 (no sharp cut-off); inconclusive = no clear call, values can overlap the other calls; inactive = mostly above about 0.92. This is one part of the list.

Experiment: chemical genetic growth profiling, strain panel (AID 1159580);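 note: tested at 20 µM; growth read once vehicle control cultures reached saturation at 30 °C; 1 = growth at the plate median or of vehicle wells; lower values mean less growth of the strain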
Settings: S. cerevisiae deletion strains, growth OD

Measured: normalized growth

CN1CCC[C@H]1c1cccnc1
inactive: locus YAL013W, strain DEP1, stronger effect = lower value 0.998 | locus YAL021C, strain ccr4, stronger effect = lower value 1.02 | locus YAL026C, strain drs2, stronger effect = lower value 1.03 | locus YAL030W, strain snc1, stronger effect = lower value 1.02 | locus YBL061C, strain skt5, stronger effect = lower value 1.03 | locus YBR009C, strain hhf1, stronger effect = lower value 1.02 | locus YBR021W, strain FUR4, stronger effect = lower value 0.968 | locus YBR023C, strain chs3, stronger effect = lower value 1.05 | locus YBR171W, strain sec66, stronger effect = lower value 1.05 | locus YBR229C, strain ROT2, stronger effect = lower value 0.992 | locus YBR231C, strain swc5, stronger effect = lower value 1.02 | locus YBR279W, strain paf1, stronger effect = lower value 1.02 | locus YCL011C, strain gbp2, stronger effect = lower value 1.03 | locus YCL016C, strain dcc1, stronger effect = lower value 1.03 | locus YCL029C, strain bik1, stronger effect = lower value 0.995 | locus YCL061C, strain MRC1, stronger effect = lower value 1 | locus YCL069W, strain vba3, stronger effect = lower value 1.04 | locus YCR088W, strain abp1, stronger effect = lower value 1.02 | locus YDL005C, strain med2, stronger effect = lower value 1.03 | locus YDL035C, strain GPR1, stronger effect = lower value 1.01 | locus YDL040C, strain nat1, stronger effect = lower value 1.02 | locus YDL074C, strain BRE1, stronger effect = lower value 1.03 | locus YDL101C, strain DUN1, stronger effect = lower value 0.994 | locus YDL134C, strain PPH21, stronger effect = lower value 0.994 | locus YDL185W, strain tfp1, stronger effect = lower value 0.983 | locus YDL192W, strain arf1, stronger effect = lower value 0.997 | locus YDR001C, strain nth1, stronger effect = lower value 1.03 | locus YDR069C, strain doa4, stronger effect = lower value 1.02 | locus YDR101C, strain arx1, stronger effect = lower value 1 | locus YDR137W, strain rgp1, stronger effect = lower value 1.05 | locus YDR150W, strain NUM1, stronger effect = lower value 0.999 | locus YDR159W, strain sac3, stronger effect = lower value 1 | locus YDR162C, strain NBP2, stronger effect = lower value 1.03 | locus YDR195W, strain ref2 1.02 | locus YDR297W, strain sur2, stronger effect = lower value 1.02 | locus YDR318W, strain mcm21, stronger effect = lower value 0.983 | locus YDR334W, strain swr1, stronger effect = lower value 1.03 | locus YDR335W, strain msn5, stronger effect = lower value 1.03 | locus YDR388W, stronger effect = lower value 0.996 | locus YDR392W, strain spt3, stronger effect = lower value 0.964 | locus YDR502C, strain sam2, stronger effect = lower value 1 | locus YEL003W, strain gim4, stronger effect = lower value 1.02 | locus YEL037C, strain rad23, stronger effect = lower value 1.03 | locus YEL061C, strain CIN8 (second series), stronger effect = lower value 1.03 | locus YEL061C, strain CIN8, stronger effect = lower value 0.993 | locus YER015W, strain faa2, stronger effect = lower value 1.03 | locus YER016W, strain bim1, stronger effect = lower value 1.02 | locus YER110C, stronger effect = lower value 0.985 | locus YER111C, strain swi4, stronger effect = lower value 1.04 | locus YER155C, strain BEM2 (second series), stronger effect = lower value 0.991 | locus YER155C, strain BEM2, stronger effect = lower value 0.992 | locus YER167W, strain BCK2, stronger effect = lower value 0.98 | locus YFR010W, strain ubp6, stronger effect = lower value 1.03 | locus YGL078C, strain dbp3, stronger effect = lower value 0.994 | locus YGL086W, strain mad1, stronger effect = lower value 0.969 | locus YGL167C, strain pmr1, stronger effect = lower value 1.04 | locus YGL173C, strain kem1, stronger effect = lower value 1.03 | locus YGL227W, strain vid30, stronger effect = lower value 1.04 | locus YGL240W, strain doc1, stronger effect = lower value 1 | locus YGL248W, strain PDE1, stronger effect = lower value 0.985 | locus YGL253W, strain hxk2, stronger effect = lower value 1.04 | locus YGR078C, strain PAC10, stronger effect = lower value 1.04 | locus YGR135W, strain pre9, stronger effect = lower value 1 | locus YGR229C, strain SMI1, stronger effect = lower value 1.02 | locus YGR252W, strain gcn5, stronger effect = lower value 0.949 | locus YHR013C, strain ard1, stronger effect = lower value 1.06 | locus YHR027C, strain rpn1, stronger effect = lower value 1.03 | locus YHR030C, strain SLT2, stronger effect = lower value 0.991 and 0.959 | locus YHR079C, strain IRE1 (second series), stronger effect = lower value 0.996 | locus YHR079C, strain IRE1, stronger effect = lower value 1.03 | locus YHR094C, strain hxt1, stronger effect = lower value 0.989 | locus YHR129C, strain ARP1, stronger effect = lower value 0.99 | locus YHR142W, strain chs7, stronger effect = lower value 1.06 | locus YHR200W, strain rpn10, stronger effect = lower value 0.981 | locus YIL066C, strain RNR3, stronger effect = lower value 0.985 | locus YIL073C, strain SPO22, stronger effect = lower value 0.968 | locus YIL125W, strain kgd1, stronger effect = lower value 0.997 | locus YIR030C, strain dcg1, stronger effect = lower value 0.995 | locus YJL092W, strain hpr5, stronger effect = lower value 1.02 | locus YJL095W, strain BCK1 (second series), stronger effect = lower value 1.02 | locus YJL095W, strain BCK1, stronger effect = lower value 1.01 and 0.947 | locus YJL115W, strain asf1, stronger effect = lower value 1.02 | locus YJL129C, strain trk1, stronger effect = lower value 1.07 | locus YJL134W, strain LCB3, stronger effect = lower value 0.989 | locus YJL154C, strain vps35, stronger effect = lower value 1.02 | locus YJL164C, strain tpk1, stronger effect = lower value 1.02 | locus YJL166W, strain qcr8, stronger effect = lower value 1.03 | locus YJL168C, strain set2, stronger effect = lower value 0.994 | locus YJL187C, strain SWE1 (second series), stronger effect = lower value 0.997 | locus YJL187C, strain SWE1, stronger effect = lower value 1.02 | locus YJR043C, strain POL32, stronger effect = lower value 0.995 | locus YJR066W, strain TOR1, stronger effect = lower value 0.943
